The results in this text go back to PubChem BioAssay (NCI).

Some test systems named below: T-47D breast; BT-549 breast; MDA-MB-435 melanoma; SW-620 colon; HCT-116 colon; HCC-2998 colon; KM12 colon; MCF7 breast.
Test in all cases: NCI-60 one-dose screen, 48 h (100 = growth as untreated, 0 = no growth, -100 = all killed)
Common to all, as to conditions: 10 µM

About 83,000 compounds went through this panel and 20% of them were active in at least one assay; those are over-represented in the sample as a whole.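 Each cell line was grown in a 96-well plate and treated with one concentration of compound for 48 hours. Values below 10 were considered active.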 A number with no mark means an inactive call. Calls of active or inactive are those of the source.

For the compound `OC(CNc1ccnc2cc(Cl)ccc12)CNC1CCCCC1` (centres undefined), the growth in the experiment on T-47D breast was 65.6%; in the experiment on BT-549 breast it was 70%; in the experiment with MDA-MB-435 melanoma, 52.5%; with SW-620 colon, 92.9%; in the experiment with HCT-116 colon, 68.9%; in the experiment on HCC-2998 colon, 64.3%. Besides, the growth with KM12 colon was 83.5%.

For the compound `O=C1c2ccccc2-c2c1c1cccnc1c(=O)n2C[C@H](O)CO`, the growth in the experiment on T-47D breast was 59.6%; in the experiment with BT-549 breast it was 61.7%; with MDA-MB-435 melanoma, 87.5%; with SW-620 colon it was 49.9%; with HCT-116 colon it was 38.5%; with HCC-2998 colon, 79.7%. The growth in the experiment with KM12 colon is 62.1%.

Turning to `COC1=CC(=O)OC(c2ccc(OC)cc2)C1` (centres undefined), the growth in the experiment on T-47D breast was 101%; in the experiment on BT-549 breast, 105%; in the experiment with MDA-MB-435 melanoma it was 114%; in the experiment with SW-620 colon, 102%; with MCF7 breast it was 99.8%; with HCT-116 colon, 108%. For the same compound, the growth in the experiment with KM12 colon was 102%.

As to `COc1cc(-c2nn(-c3ccc(NC(=O)NCCNS(=O)(=O)c4ccc(F)cc4)cc3)cc2-c2ccncc2)ccc1Cl`, the growth in the experiment on T-47D breast was 34.8%; in the experiment on BT-549 breast, -3.98% (active); with MDA-MB-435 melanoma, -0.232% (active); in the experiment on SW-620 colon, 18.3%; in the experiment with HCT-116 colon, -3.49% (active); with HCC-2998 colon, 6.84% (active). The growth with KM12 colon was 2.84% (active).

For `O=c1c(Br)ccc(Br)cc1Br`, the growth with T-47D breast is -44.1% (active); with BT-549 breast, 98.4%; in the experiment on MDA-MB-435 melanoma it was -40.1% (active); in the experiment with SW-620 colon, -46.5% (active); in the experiment on MCF7 breast it was -22.6% (active); with HCT-116 colon, -88.1% (active). Also, in the experiment with KM12 colon, the growth is -47% (active).

In the case of `COc1ccc2c(c1)C(=O)/C(=C/c1ncc([N+](=O)[O-])n1C)O2`, the growth in the experiment on T-47D breast is 92%; in the experiment on BT-549 breast, -18.7% (active); in the experiment on MDA-MB-435 melanoma, -63.2% (active); in the experiment with SW-620 colon, -41% (active); in the experiment with HCT-116 colon, -10.7% (active); in the experiment on HCC-2998 colon, -64.1% (active). For the same compound, in the experiment with KM12 colon, the growth was -36.3% (active).

As to `COc1ccc2c(c1)CC=C1[C@@H]2CC[C@]2(C)C(=O)/C(=N/O)C[C@@H]12`, the growth in the experiment with T-47D breast is 90.2%; in the experiment on BT-549 breast, 88.8%; with MDA-MB-435 melanoma, 90.5%; in the experiment with SW-620 colon, 78.4%; with HCT-116 colon, 61.9%; with HCC-2998 colon it was 79.7%. The growth in the experiment with KM12 colon is 92.6%.

For `CCOC(=O)C1C(C(=O)OCC)C2C(=O)C3C(C(=O)OCC)C(C(=O)OCC)C3C(=O)C12` (centres undefined), the growth was 100% in the experiment on T-47D breast; 109% in the experiment on BT-549 breast; 105% with MDA-MB-435 melanoma; 111% with SW-620 colon; 104% in the experiment with HCT-116 colon; 107% with HCC-2998 colon. Besides, the growth in the experiment with KM12 colon is 109%.

Regarding `Cc1ccc(NCCN(C)CC(C)O)c2c(=O)c3ccccc3sc12` (centres undefined), the growth is 85.2% with T-47D breast; 84.4% in the experiment on BT-549 breast; 30% with MDA-MB-435 melanoma; 23.6% in the experiment with SW-620 colon; 20% in the experiment on MCF7 breast; 18.5% in the experiment with HCT-116 colon. Moreover, the growth in the experiment with HCC-2998 colon is 15.4%; with KM12 colon, 44.9%.

In the case of `OCC1OC(n2cnc3c(NCc4ccco4)ncnc32)C(O)C1O` (centres undefined), the growth in the experiment with T-47D breast was 8.92% (active); in the experiment on BT-549 breast, -23% (active); in the experiment on MDA-MB-435 melanoma, 17.2%; in the experiment on SW-620 colon, 18.8%; with MCF7 breast it was -13.1% (active); in the experiment with HCT-116 colon, 1.81% (active). Also, the growth is 23.7% with HCC-2998 colon and 62.8% in the experiment on KM12 colon.

For `COCCn1cc(-c2nc(-c3cccnc3)cs2)c2cc(F)ccc21`, the growth in the experiment with T-47D breast is 87.7%; in the experiment with BT-549 breast it was 93%; in the experiment with MDA-MB-435 melanoma it was 79.9%; in the experiment with SW-620 colon it was 99.4%; in the experiment with MCF7 breast, 102%; with HCT-116 colon, 102%. The growth in the experiment on HCC-2998 colon is 102%; in the experiment with KM12 colon it was 69.4%.

As to `CS(=O)(=O)c1nccc(-c2c(-c3cccc(OCc4ccccc4)c3)nc3sccn23)n1`, the growth is 65% with T-47D breast; 54.9% in the experiment with BT-549 breast; 78.5% in the experiment on MDA-MB-435 melanoma; 47.1% in the experiment with SW-620 colon; 58.3% in the experiment with HCT-116 colon; 32.4% with HCC-2998 colon. In the experiment with KM12 colon, the growth was 50.7%.

For the compound `Cc1ccc(S(=O)(=O)N/N=C2\CCCc3ccccc32)cc1`, the growth is 94% in the experiment with T-47D breast; 115% in the experiment with BT-549 breast; 101% in the experiment on MDA-MB-435 melanoma; 101% with SW-620 colon; 92.1% in the experiment with MCF7 breast; 114% in the experiment with HCT-116 colon. The growth is 108% in the experiment with HCC-2998 colon and 111% with KM12 colon.

With `CC(=O)/C(=C/c1ccc(Br)cc1)C(=O)c1ccccc1`, the growth was 86.5% in the experiment with T-47D breast; 96.9% with BT-549 breast; 65.9% in the experiment on MDA-MB-435 melanoma; 58.2% in the experiment on SW-620 colon; 43.4% with MCF7 breast; 12.2% in the experiment on HCT-116 colon. Also, the growth with KM12 colon was 58.6%.

As to `COC(=O)CC[C@@H](C)[C@H]1CC[C@H]2[C@@H]3CC[C@@H]4C[C@H](O)CC[C@]4(C)[C@H]3C[C@H](O)[C@]12C`, the growth was 89.2% with T-47D breast; 96.4% in the experiment with BT-549 breast; 118% with MDA-MB-435 melanoma; 107% in the experiment on SW-620 colon; 84.8% in the experiment on MCF7 breast; 86.7% in the experiment on HCT-116 colon. Moreover, the growth in the experiment with KM12 colon is 102%.
